# Assay outcomes deposited in PubChem BioAssay by several laboratories.
# tim23-1 inh = growth inhibitors of tim23-1 mutant yeast, primary screen, luminescence, uHTS; S. cerevisiae tim23-1 growth, BacTiter-Glo luminescence, 24 h; inhibition, % at 20 µM; 330,000 compounds, 1.3% hits;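 active = growth inhibition of the mutant yeast at or above 50%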;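 note: temperature-sensitive mutant grown at 25 °C; plate controls were DMSO-treated mutant yeast for no effect and medium wells lacking yeast for full effect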
# NLRP3 yeast inh = NALP3 inflammasome inhibitors in reconstituted yeast, primary screen, luminescence, uHTS; Yeast reconstituted NLRP3/ASC/caspase-1, beta-gal luminescence, 24 h; inhibition, % at 10 µM; 330,000 compounds, 0.39% hits;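 active = inhibition of 50% or more; inactive = inhibition below 50%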;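 note: plate controls were induced DMSO wells for no effect and uninduced yeast grown without galactose for full effect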
# V-ATPase pHluor = regulators of yeast V-ATPase proton pumping, primary screen, pHLuorin cytosolic pH fluorescence | S. cerevisiae | response, % at 10 µM | 350,000 compounds, 0.37% hits | AID 504577, 2011; in the data active = response mostly above about 7.3%, no sharp cut-off; inactive = mostly below about 5.4%; note: actives read high
# TIM10 inh = growth inhibitors of isogenic TIM10 control yeast, primary screen, counter-screen for tim10-1 yeast inhibitor project, luminescence, uHTS; inhibition, % at 10 µM; 330,000 compounds, 1.4% hits; S. cerevisiae TIM10 strain growth, BacTiter-Glo luminescence, 24 h; AID 463195, 2010;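 active = inhibition of 40% or more at the single tested concentration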;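 note: wild-type TIM10 isogenic control strain grown at permissive 25 °C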
# tim10-1 inh = growth inhibitors of tim10-1 mutant yeast, primary screen, luminescence, uHTS; S. cerevisiae tim10-1 ts strain growth, BacTiter-Glo, 24 h; inhibition, % at 20 µM; 330,000 compounds, 2.2% hits;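 active = inhibition of at least 40%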;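 note: mutant grown at 25 °C; 0% = DMSO wells with yeast and 100% = wells holding no yeast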
# NALP1 inh = NALP1 inflammasome inhibitors in reconstituted yeast, colorimetric, S. cerevisiae, triplicate retest; S. cerevisiae NALP1/ASC/caspase-1 growth, X-gal OD620, 72 h; inhibition, % at 10 µM; 280,000 compounds, 0.61% hits; AID 2071, 2009; in the data active = inhibition mostly above about 24%, no sharp cut-off; inactive = mostly below about 32%
# NALP3 yeast conf = NALP3 inhibitors retested in yeast, confirmation, luminescence, single concentration; yeast expressing human NALP3; inhibition, % at 10 µM; 1,300 compounds, 81% hits; shares compounds with NLRP3 yeast inh; in the data active = inhibition above about 48%
# Casp1 ASC ctr = CASP1-PYCARD signaling inhibition in yeast, confirmatory test, counterassay for NLRP3 inhibitor program, one-dose; 1,000 compounds, 66% hits; yeast expressing Caspase-1-ASC, luminescence counter screen; shares compounds with NLRP3 yeast inh; inhibition, % at 10 µM; AID 488784, 2010
# NALP3 yeast rt = NALP3 inhibitors in yeast, repeat test, confirmation, luminescence, single concentration, retest | shares compounds with NLRP3 yeast inh | yeast expressing human NALP3, luminescence read-out | inhibition, % at 10 µM | AID 488794, 2010 | 1,000 compounds, 53% hits
# * hit, by the source's call; · = not tested or not shown. Sampled rows, rich in hits. Any-hit rate of the full collection: about 4.2%. Cut-off read from the data, not from the text of the source, unless noted: active = inhibition above about 50%; inactive = the rest.
SMILES,tim23-1 inh,NLRP3 yeast inh,V-ATPase pHluor,TIM10 inh,tim10-1 inh,NALP1 inh,NALP3 yeast conf,Casp1 ASC ctr,NALP3 yeast rt
Cc1ccc(CNc2cnn(C34CC5CC(CC(C5)C3)C4)c(=O)c2Cl)cc1,22.5,52.8*,1.1,35.5,3.5,26.1,48.9*,5.7,25.4
O=C(Nc1scc(-c2ccc(F)cc2)c1C(=O)O)c1ccco1,20.0,22.4,2.4,1.8,-7.9,-0.7,·,·,·
Cc1ccc(C(=O)NNC(=S)NC(=O)c2ccc(Cl)cc2Cl)cc1,-12.0,51.0*,0.2,6.1,-5.0,8.3,65.7*,50.5*,48.6
O=C(Nc1ccc2c(c1)OCO2)c1cccc(Cl)c1,42.9,55.7*,4.5,32.3,8.6,-11.5,57.8*,62.2*,60.6*
CN1CCN(CCCNC(=O)c2ccc(/C=C3/Sc4ccccc4N(Cc4cccc(Cl)c4)C3=O)cc2)CC1,·,·,-2.1,·,·,7.3,·,·,·
Cc1ccc(CN2CCSc3sccc3C2=O)cc1,16.1,81.2*,3.0,-24.6,-14.9,25.6*,74.3*,89.3*,77.4*
CCc1ccc2oc(-c3ccc(OC)cc3)cc(=Nc3c(C)n(C)n(-c4ccccc4)c3=O)c2c1,35.6,52.9*,-3.2,11.3,-9.0,-3.8,42.0,53.5*,43.4
CCN=C1SC(CC(=O)Nc2sc(C)c(C)c2C(=O)OC)C(=O)N1CC (stereo unspecified),-0.4,55.6*,-5.1,-7.7,-0.3,9.0,64.3*,63.5*,52.2*
COc1cc(OC)c(/C=C2\C(=O)Nc3ccccc32)c(OC)c1,46.0,28.6,·,22.6,39.1,·,·,·,·
O=c1oc2ccccc2nc1/C=C(\O)c1ccccc1,-30.6,37.3,3.4,-68.2,-48.0,·,·,·,·
Cc1cc(S(=O)(=O)N2CCCCCC2)c(Cl)cc1Cl,-5.1,61.4*,6.2,1.0,2.5,-3.6,64.3*,70.5*,49.8
CC(C)[C@H](NC(=O)c1ccccc1)C(=O)OCc1nnc(-c2ccccc2)o1,12.9,16.2,-0.7,-9.6,4.2,8.7,·,·,·
COc1ccc(C(=O)c2no[n+]([O-])c2C(=O)c2ccc(OC)cc2)cc1,32.0,69.5*,3.4,4.3,7.3,20.7,79.8*,80.6*,61.9*
CCOc1cc(C)c(S(=O)(=O)N2CCCC2)cc1C,13.5,82.9*,-0.6,5.6,1.4,38.6,79.6*,90.4*,81.0*
CC(C)(C)OC(=O)N1CCC[C@@H]1C(=O)N1CCC(C(=O)O)CC1,8.3,8.6,3.8,-16.6,10.5,20.0,·,·,·
c1ccc(-c2ccc(-c3cn4c(n3)CCC4)cc2)cc1,40.7,65.9*,9.3,-119.3,-20.1,51.3*,68.4*,86.8*,73.5*
CCOc1ccc(C(=O)c2cc([N+](=O)[O-])ccc2Cl)cc1,29.8,67.1*,-0.8,-16.7,2.3,8.3,67.2*,72.3*,69.2*
Cc1ccc(-n2c(-c3ccccc3)c[nH]c2=S)cc1,11.7,55.9*,0.3,-20.1,-5.6,-2.9,28.1,·,·
CCn1c(COc2ccc(C)cc2)nnc1SCc1ccc(C#N)cc1,33.7,61.4*,-2.2,-3.3,30.9,14.6,71.3*,54.1*,39.4
O=C(O)CC(NC(=O)C12CC3CC(CC(C3)C1)C2)c1cc([N+](=O)[O-])ccc1Cl (stereo unspecified),-0.7,-1.3,-0.8,-3.8,-1.7,10.5,·,·,·
O=C(c1ccncc1)c1ccc(NC(=O)c2cccs2)cc1,-5.9,-9.7,0.2,24.1,-21.2,12.6,·,·,·
O=C(NC(=S)NNC(=O)c1ccccc1O)c1ccc(F)cc1,41.9,50.4*,-0.3,26.6,-6.3,-1.0,66.8*,46.6,52.1*
O=C(Nc1ccc2c(c1)OCO2)Nc1ccccn1,11.2,53.0*,1.4,9.9,15.1,21.9,61.2*,·,·
COc1cc(C(=O)NCCc2c[nH]c3ccccc23)ccc1OCc1c(C)noc1C,9.5,14.4,2.5,4.8,6.9,-3.0,·,·,·
COc1ccc(NS(=O)(=O)c2cccc(C(=O)N3CCN(C(=O)c4ccco4)CC3)c2)cc1,-0.9,12.7,-4.6,3.4,-13.0,·,·,·,·
SMILES,tim23-1 inh,NLRP3 yeast inh,V-ATPase pHluor,TIM10 inh,tim10-1 inh,NALP1 inh,NALP3 yeast conf,Casp1 ASC ctr,NALP3 yeast rt
CCc1ccccc1NC(=O)c1cc(-c2cccs2)on1,1.1,56.5*,-4.9,-33.9,-25.8,28.5,65.0*,59.0*,59.8*
Cc1ccc(CNC(=O)CO/N=C/c2ccc3c(c2)OCO3)cc1,18.8,25.8,0.3,-3.7,14.3,11.0,·,·,·
O=C(Nc1ccccc1)C(=O)c1c[nH]c2ccccc12,-4.1,57.6*,-0.6,-21.1,-27.0,-10.7,75.4*,42.2,49.7
Cc1c(Cl)cccc1NC(=S)NN,12.3,11.1,-0.2,8.0,4.4,-20.3,·,·,·
O=[N+]([O-])c1ccc(Cl)cc1Sc1nc2ccccc2o1,24.3,-11.9,4.3,19.9,12.9,9.1,·,·,·
CC1=C(C(=O)N(C)C)CC(CC(=O)NC2CCCCC2)C(=O)N1Cc1ccccc1 (stereo unspecified),·,·,-1.3,·,·,·,·,·,·
COc1ccc(NCCC(O)c2ccc(Cl)cc2)cc1 (stereo unspecified),-3.8,59.1*,-0.3,-15.1,-16.0,31.9,67.1*,48.9,46.0
COc1ccc(-n2c(-c3ccc(Cl)cc3)c[nH]c2=S)cc1,19.2,56.6*,-2.1,-3.6,23.1,-19.0,79.6*,50.7*,38.4
O=C(O)CN1CCOCCOCCN(CC(=O)O)CCOCCOCC1,·,·,·,·,·,6.6,·,·,·
COC(=O)c1ccc(NC(=O)CN2CCOCC2)cc1,-1.1,3.0,1.9,-20.1,12.1,-22.3,·,·,·
Nc1cc(N2CCCCC2)c([N+](=O)[O-])cc1Cl,34.8,50.5*,5.4,-10.4,-3.6,35.6,9.2,·,·
Cc1ccc(-c2cc(NC(=O)CCl)n(-c3ccccc3)n2)cc1,34.9,53.9*,-1.5,13.9,25.4,·,32.7,·,·
COc1ccc(-c2cc(=Nc3ccc(C(=O)O)cc3)c3cc(C)ccc3o2)cc1,26.6,53.0*,-3.8,28.8,31.9,4.1,71.6*,56.6*,41.0
O=C1c2ccsc2SCCN1Cc1ccc(Cl)cc1,35.4,79.4*,-1.1,-2.2,10.4,-4.9,83.5*,88.4*,79.8*
CCOC(=O)Nc1ccc(S(=O)(=O)NC2CCCCC2)cc1,6.8,56.8*,-2.3,-2.0,-4.8,3.4,68.4*,·,·
CCOC(=O)C(=O)N/N=C(/c1ccccc1)c1ccc(OC)cc1,-0.3,22.6,-3.2,3.4,14.1,-11.0,·,·,·
CCN(C(=O)COC(=O)CNC(=O)c1sc2ccccc2c1Cl)C1CCCCC1,33.8,23.3,1.1,23.2,35.4,·,·,·,·
